Records with an inconclusive call do not appear. A number with no mark means an inactive call. Active and inactive are the calls of the source. Calls follow the shape of the dose curve; as a rule, active = well fitted inhibition curve with a large enough effect; inconclusive = small, poorly fitted or top-dose-only effect; inactive = flat fitted curve, though single readings scatter. Non-standard residues stand in square brackets, D forms with d. Residues, ends and D or L forms follow the SMILES beside them. *: point of attachment. Sta = CC(C)C[C@H](N)[C@@H](O)CC(=O)O; Isovaleryl = CC(C)CC(=O)*

Drawing on PubChem BioAssay (NCATS), this text covers activity, negative = cell killing and Potency for 11 compounds.

This test is described as follows: Drug repurposing screens with cells derived from glioblastoma tumor samples (AID 1345199). Also: nearly all actives have a fitted effect of over 40% in size. To be noted: GBM patient neurospheres viability, ATP luminescence, 48 h. On the procedure: CD133+ cells were isolated from GBM patient biopsies and cultured as neurospheres. Neurospheres from four patients were used to screen the NCATS pharmaceutical collection (NPC) library of approved drugs and bioactive compounds. […] The neurospheres were incubated with drugs for 48 hours in 1536-well format, then assayed with an ATP content cell viability assay. […] These hits were cherry picked to confirm activity in the four original GBM lines screened plus three other slower growing GMB lines (unable to yield enough cells for a full primary screen). Variable activities of the confirmed primary hits in the different GBM patient lines were observed. The patient line 206 responded to the greatest number of compounds and line 923 responded to the least amount of active compounds.

Setting [1] is: at 20 µM (top of the series), tumour line C.
Setting [2] is: at 21.2 µM (top of the series), tumour line B.
Where [3] appears, read: at 21.2 µM (top of the series), tumour line D.
Where [4] appears, read: at 45.9 µM (top of the series), tumour line B.
Setting [5] is: at 45.9 µM (top of the series), tumour line D.
The mark [6] stands for this setting: at 46.1 µM (top of the series), tumour line C.
Where [7] appears, read: at 46 µM (top of the series), tumour line A.
% is scaled to controls: 0 for no effect and ±100 for the full control effect; potency is read from the fitted curve at half-maximal effect.

Consider `NNc1nncc2ccccc12`, for which the activity, negative = cell killing is, setting by setting: under setting [1], -13.5%; under setting [2], -20%; under setting [3], -12.5%.
Consider `Cc1cccc(CN2CCN(C(c3ccccc3)c3ccc(Cl)cc3)CC2)c1` (stereo not given), for which the activity, negative = cell killing under setting [1] is -7.92%. Besides, the Potency (tumour line A) is 5.62 µM (active).
Regarding `CC1Cc2ccccc2N1NC(=O)c1ccc(Cl)c(S(N)(=O)=O)c1` (stereo not given), the activity, negative = cell killing is 27.9% under setting [1]; -2.89% under setting [2]; 1.12% under setting [3]; 9.62% under setting [4]; -0.642% under setting [5]; 0.368% under setting [6].
Take `CC(C)CC(=O)N[C@H](C(=O)N[C@H](C(=O)N[C@@H](CC(C)C)[C@@H](O)CC(=O)N[C@@H](C)C(=O)N[C@@H](CC(C)C)[C@@H](O)CC(=O)O)C(C)C)C(C)C` (Isovaleryl-VV[Sta]A[Sta]-OH): the activity, negative = cell killing reads like this: under setting [4], -11.5%; under setting [5], -9.71%; under setting [7], -22.1%; under setting [6], -23.6%.
Regarding `CC(=O)NC[C@H]1CN(c2ccc(N3CCOCC3)c(F)c2)C(=O)O1`, the activity, negative = cell killing by setting is: under setting [4], -14.6%; under setting [5], -26.2%; under setting [6], 15.8%.
In the case of `CNC[C@H](O)c1ccc(O)c(O)c1`, the activity, negative = cell killing under setting [4] is -6.05%; the activity, negative = cell killing under setting [5] is -9.08%; the activity, negative = cell killing under setting [7] was -12.1%; the activity, negative = cell killing under setting [6] is -9.48%.
The corresponding values for `CC(S)C(=O)NCC(=O)O` (stereo not given) are -0.523%, -24.6%, -28.9% and -4.37%.
Take `Cc1cc2c(s1)Nc1ccccc1N=C2N1CCN(C)CC1`: the activity, negative = cell killing is -20.2% under setting [4], -20.6% under setting [5] and -6.39% under setting [6]. In addition, the Potency (tumour line A) is 12.6 µM (active).
Take `CCC1=C(C)CN(C(=O)NCCc2ccc(S(=O)(=O)NC(=O)NC3CCC(C)CC3)cc2)C1=O` (stereo not given): the activity, negative = cell killing is, setting by setting: under setting [4], 4.42%; under setting [5], -28.4%; under setting [6], -8.33%.
In the same order, the values of `C=CCc1cc(OC)c(O)c(C(=O)NCCO)c1` are -18.2%, -1.66% and 2.37%.
With `O=C(O)CCNC(=O)c1ccc(N=Nc2ccc(O)c(C(=O)O)c2)cc1`, the activity, negative = cell killing under setting [4] was -6.99%; the activity, negative = cell killing under setting [5] is -11.2%; the activity, negative = cell killing under setting [7] was -28%; the activity, negative = cell killing under setting [6] is -6.53%.
